Compound activity (PubChem)
HP1b binding inh = HP1-beta chromodomain-methylated histone interaction inhibition; P83916; AlphaScreen HP1-beta / biotin-H3K9me3 peptide binding; Potency, µM (series often up to 114 µM), for inactives: at the highest dose activity change, negative = inhibition, usual class: inhibitors; 390,000 tested, 0.56% active; also: potency is read from the fitted curve at half-maximal effect; nearly all actives have a fitted effect of over 70% in size
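HP1-beta protein (50 nM final) preincubated 30 min at room temperature with biotinylated H3(1-18)K9me3 peptide (50 nM) in PBS pH 7.4, 0.01% Tween-20, then compound added for 30 min. AlphaScreen streptavidin donor/nickel chelate acceptor beads (10 ug/mL final), 30 min dark, luminescence read.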
JMJD2E inh = blocks human JMJD2E demethylase activity; Potency, µM (series often up to 57.1 µM), for inactives: top-dose activity change, negative = inhibition, actives largely listed as inhibitors; 230,000 tested, 1.6% active; B2RXH2; AID 2147; JMJD2E catalytic domain, FDH-coupled NADH fluorescence (FDH is formaldehyde dehydrogenase); active = well fitted inhibition curve with a large enough effect, not every such curve was filed as active; inconclusive = small, poorly fitted or top-dose-only effect, or another doubt; inactive = no such curve, though single readings can be large or run the other way;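 also: potency is read from the fitted curve at half-maximal effect; 0% = wells with enzyme and -100% = buffer wells without enzyme; nearly all actives have a fitted effect of over 50% in size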
JMJD2A Tudor = JMJD2A Tudor domain (human) inhibition; Potency, µM (series often up to 114 µM), inactives show top-dose activity change, negative = inhibition, hits mostly inhibitors; 390,000 tested, 4.4% active; AlphaScreen JMJD2A-Tudor / H3K4me3 peptide binding; also: potency is read from the fitted curve at half-maximal effect; % is scaled to controls: 0 for no effect and ±100 for the full control effect; nearly all actives have a fitted effect of over 50% in size
BAZ2B block = BAZ2B (human) inhibition; 360,000 tested, 4.4% active; Potency, µM (titrated, usually from 114 µM), inactives show top-dose activity change, negative = inhibition, hits mostly inhibitors; AlphaScreen BAZ2B-H3K14Ac peptide displacement; also: potency is read from the fitted curve at half-maximal effect; % is scaled to controls: 0 for no effect and ±100 for the full control effect; nearly all actives have a fitted effect of over 60% in size
Target sequence (Q9UIF8 whole entry, looked up): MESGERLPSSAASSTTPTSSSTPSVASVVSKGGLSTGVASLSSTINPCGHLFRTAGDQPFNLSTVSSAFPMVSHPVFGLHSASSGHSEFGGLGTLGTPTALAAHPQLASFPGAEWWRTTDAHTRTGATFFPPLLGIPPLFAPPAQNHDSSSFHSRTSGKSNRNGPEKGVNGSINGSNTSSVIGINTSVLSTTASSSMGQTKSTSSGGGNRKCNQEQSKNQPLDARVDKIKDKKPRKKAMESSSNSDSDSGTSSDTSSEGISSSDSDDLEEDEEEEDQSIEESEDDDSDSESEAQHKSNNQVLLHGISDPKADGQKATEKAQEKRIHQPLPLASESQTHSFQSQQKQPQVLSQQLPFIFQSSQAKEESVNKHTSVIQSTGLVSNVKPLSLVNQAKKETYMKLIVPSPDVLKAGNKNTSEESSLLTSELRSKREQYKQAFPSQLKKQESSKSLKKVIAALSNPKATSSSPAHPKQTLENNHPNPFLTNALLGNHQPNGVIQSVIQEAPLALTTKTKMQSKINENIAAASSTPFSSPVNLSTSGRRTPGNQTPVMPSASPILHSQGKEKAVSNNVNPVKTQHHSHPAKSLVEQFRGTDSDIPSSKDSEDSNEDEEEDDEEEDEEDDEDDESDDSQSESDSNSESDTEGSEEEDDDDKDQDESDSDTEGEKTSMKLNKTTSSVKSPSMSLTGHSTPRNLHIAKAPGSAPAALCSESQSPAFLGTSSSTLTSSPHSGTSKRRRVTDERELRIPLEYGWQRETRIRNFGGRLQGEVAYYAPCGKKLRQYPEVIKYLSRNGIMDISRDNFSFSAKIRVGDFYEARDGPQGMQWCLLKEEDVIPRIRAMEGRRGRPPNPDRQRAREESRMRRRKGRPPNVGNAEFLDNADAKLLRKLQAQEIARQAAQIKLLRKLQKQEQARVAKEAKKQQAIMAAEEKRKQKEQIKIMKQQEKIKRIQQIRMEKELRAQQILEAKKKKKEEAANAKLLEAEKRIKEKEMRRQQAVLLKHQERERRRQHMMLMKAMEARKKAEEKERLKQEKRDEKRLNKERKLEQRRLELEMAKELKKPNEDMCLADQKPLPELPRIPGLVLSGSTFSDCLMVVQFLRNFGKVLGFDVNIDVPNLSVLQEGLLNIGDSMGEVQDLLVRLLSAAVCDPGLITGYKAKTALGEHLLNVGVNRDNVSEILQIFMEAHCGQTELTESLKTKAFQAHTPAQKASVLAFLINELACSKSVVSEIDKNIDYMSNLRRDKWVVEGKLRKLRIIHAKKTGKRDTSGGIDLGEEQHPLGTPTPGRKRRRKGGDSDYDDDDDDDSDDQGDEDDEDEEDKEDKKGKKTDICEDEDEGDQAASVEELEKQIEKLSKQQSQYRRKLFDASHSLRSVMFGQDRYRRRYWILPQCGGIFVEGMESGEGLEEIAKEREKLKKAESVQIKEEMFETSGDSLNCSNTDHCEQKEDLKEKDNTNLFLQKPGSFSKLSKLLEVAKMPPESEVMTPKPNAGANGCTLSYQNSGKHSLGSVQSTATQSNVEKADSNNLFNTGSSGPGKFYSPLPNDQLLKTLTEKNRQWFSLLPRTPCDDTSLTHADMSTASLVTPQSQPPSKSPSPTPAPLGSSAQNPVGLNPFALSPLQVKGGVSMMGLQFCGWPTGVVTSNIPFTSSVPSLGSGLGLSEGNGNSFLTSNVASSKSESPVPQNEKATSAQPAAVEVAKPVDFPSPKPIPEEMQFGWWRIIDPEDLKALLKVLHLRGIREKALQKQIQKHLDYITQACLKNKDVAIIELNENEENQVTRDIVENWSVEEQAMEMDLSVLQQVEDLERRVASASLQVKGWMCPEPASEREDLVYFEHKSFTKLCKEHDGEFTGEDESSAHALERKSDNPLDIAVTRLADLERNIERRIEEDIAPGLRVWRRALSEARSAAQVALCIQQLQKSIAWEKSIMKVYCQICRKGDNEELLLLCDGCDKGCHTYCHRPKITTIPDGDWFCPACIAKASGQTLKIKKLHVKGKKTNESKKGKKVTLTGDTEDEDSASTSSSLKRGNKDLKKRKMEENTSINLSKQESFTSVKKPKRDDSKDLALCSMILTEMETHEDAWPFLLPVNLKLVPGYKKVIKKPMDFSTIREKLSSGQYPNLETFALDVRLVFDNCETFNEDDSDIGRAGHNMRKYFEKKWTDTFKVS
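In this displacement format the biotinylated H3(5-23) peptide acetylated at Lys14 serves as ligand at 50 nM, with BAZ2B at 50 nM in PBS pH 7.4 containing 0.01% Tween-20. Donor and acceptor beads are 10 ug/mL final.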
PI5P4Ka inh = blocks human PI5P4K alpha kinase activity; AID 652105; 330,000 tested, 1.2% active; P48426; PI5P4Kalpha enzyme, ADP-Glo luminescence, 60 min; active compounds read low; max response, %; active = max response of -50% or lower; inconclusive = between -30% and -50%; inactive = -30% or higher; also: value at the top dose of about 77 µM; % is scaled to controls: 0 for no effect and ±100 for the full control effect
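ADP-Glo luminescence end-point after a 60 min room-temperature kinase reaction. PI5P4Kalpha and substrate in HEPES pH 7.4 buffer with EGTA, 0.1% CHAPS and 5% DMSO; ATP at 5 microM final.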
L3MBTL1 block = blocks human L3MBTL1; Q9Y468; 230,000 tested, 0.66% active; AlphaScreen L3MBTL1–H3K9me1 peptide binding; AID 485360; Potency, µM (highest dose often 57.1 µM), for the others: at the top dose activity, negative = inhibition, usual class: inhibitors; also: potency is read from the fitted curve at half-maximal effect; % is scaled to controls: 0 for no effect and ±100 for the full control effect; nearly all actives have a fitted effect of over 60% in size
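L3MBTL1 (50 nM) pre-complexed 30 min with biotinylated H3(1-15)K9me1 peptide (75 nM), then compounds added for 30 min at room temperature; AlphaScreen streptavidin donor/nickel chelate acceptor beads (10 ug/mL final) read after 30 min dark incubation.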
* hit, by the source's call; ? = inconclusive; · = not tested or not shown; [ ] = dose if it differs, or a comment. Hits are enriched below; roughly 5.7% of the tested compounds scored in any of these assays. Unless noted, calls follow the shape of the dose curve; as a rule, active = well fitted inhibition curve with a large enough effect; inconclusive = small, poorly fitted or top-dose-only effect; inactive = no such curve, though single readings can be large or run the other way.

SMILES	HP1b binding inh	JMJD2E inh	JMJD2A Tudor	BAZ2B block	PI5P4Ka inh	L3MBTL1 block
CC(=O)c1ccc(NS(=O)(=O)c2ccc3[nH]c4c(c3c2)CCCCCC4)cc1	19%[57 µM]	·	-34%	?	·	·
C/C=C/C(=O)OCC(=O)Nc1ccc(OC)c(OC)c1	30%	-2%	9%	50µM*	0	-11%
Cn1cc(S(=O)(=O)c2ccccc2)c(=O)c2cc(F)c(N3CCN(c4ccc(F)cc4)CC3)cc21	-2%	·	-10%	1%	·	·
CC(=O)Nc1ccc(NC(=O)c2ccc3c(c2)N(Cc2cccc(Cl)c2)C(=O)c2ccccc2S3=O)cc1 (stereo unspecified)	-4%	·	-17%	2%	·	·
COc1ccccc1Nc1n[nH]c(=S)s1	22µM*	20µM*	4µM*	20µM*	-78*	-11%
COc1ccc2[nH]c(C(=O)O)c(CCC(=O)O)c2c1	28%	?	-12%	-28%	-24	·
COc1ccc2c(c1)c(-c1csc(N)n1)c(C)n2C	-13%	·	-55%	79µM*	4	-3%[2.29 µM]
CCOC(=O)c1cc(-c2ccc(/C=N\n3cnnc3)o2)ccc1Cl	3%	?	-33%	-6%	-3	-3%
Cc1ccc(-c2csc(Nc3ccccc3)[n+]2CCc2ccccc2)cc1	-19%	-2%	-16%	8.9µM*	6	-2%
COc1cc2c(cc1NC(=O)COc1ccccc1OC)oc1ccccc12	43%	8%	-10%	-6%	·	-7%
c1ccc(COc2cccc(CNCc3ccccn3)c2)cc1	40%	5%	-27%	?	0	-17%
Cc1ccc(S(=O)c2ccc([N+](=O)[O-])c3nonc23)cc1 (stereo unspecified)	·	·	·	·	-100*	·
Cc1cs/c(=N\N=C2CCCCC2)n1Cc1ccco1	?	3%	?	45µM*	2	-29%
Cc1ccc(C)c(NC(=O)N2CCc3cc(S(=O)(=O)N4CCC(C)CC4)ccc32)c1	22%	·	-11%	-2%	·	·
COc1cc(NC(=O)Nc2ccc3c(c2)OCO3)cc(OC)c1OC	8%	4%	-15%	·	2	·
C/C(=N\Nc1ccccc1[N+](=O)[O-])c1ccccc1O	?	·	2.8µM*	2.5µM*	4	?
O=C(N/N=C/c1ccc(OCc2ccccc2)cc1)c1cc[n+](Cc2ccccc2)cc1	-2%	32µM*	?	-12%	-5	-26%
COc1cccc(CC2(CO)CCCN(Cc3c(C)cc(C)cc3-n3cccn3)C2)c1 (stereo unspecified)	12%	1%	-27%	-2%	-5	-2%
COc1cc(Cl)c(C)cc1NC(C)C(=O)Nc1cc(C(F)(F)F)ccc1N1CCOCC1 (stereo unspecified)	8%	0%	-27%	?	-4	0%
COc1cc(/C=N/NC(=O)C2COc3ccccc3O2)cc(OC)c1OC (stereo unspecified)	35%	?	-4%	-3%	1	-9%
CCOc1ccccc1NC(=O)N1CCN(Cc2cc(=O)n3nc(-c4ccc(C)cc4)sc3n2)CC1	8%[57 µM]	·	-1%	6%	·	·
COc1ccc(NC(=O)c2cccc(N3CCCS3(=O)=O)c2)cc1OC	19%	·	-10%	-8%	·	·
Nc1n[nH]c(C2CC2)c1N=Nc1ccc(Cl)cc1	-16%	-29%	45µM*	?	21	-7%
Clc1ccc(-c2cc3ncc4c(n3n2)-c2ccccc2OC4)cc1	39%	·	0%	-4%	·	·
O=C(O)c1ccc(N/N=C/c2cc3cc4c(cc3nc2Cl)OCCO4)cc1	10%	-10%	-29%	79µM*	-17	·
SMILES	HP1b binding inh	JMJD2E inh	JMJD2A Tudor	BAZ2B block	PI5P4Ka inh	L3MBTL1 block
C=CCC(C(=O)NC(C)c1ccccc1)C(=O)NC(C)c1ccccc1 (stereo unspecified)	-5%	·	-34%	-2%	-3	·
CC(C)OCC(O)CCc1n[nH]c(=S)n1-c1ccccc1 (stereo unspecified)	28%	3%	6.3µM*	12%	5	1%
Cc1ccccc1NC(=O)c1c(C)[nH]c(=S)c(C#N)c1-c1ccco1	6%	-14%	-18%	4%	-63*	-2%
COc1cccc([C@@H]2Oc3ccc(OC)cc3C(=O)[C@H]2OC(=O)NS(=O)(=O)c2ccc(C)cc2)c1	·	-22%	·	·	·	·
COc1ccc(NC(=O)c2ccccc2F)cc1Cl	32%	0%	-9%	56µM*	3	·
O=[N+]([O-])c1ccccc1/C=N/N1CCN(c2ccccn2)CC1	-11%	7%	?	13µM*	8	?
CCCN(CCC)CCN1C(=O)C2C(C(=O)Nc3cccc(SC)c3)C3C=CC2(O3)C1C(=O)NC1CCCCC1 (stereo unspecified)	30%	·	-8%	-20%	3	·
CCOc1cc(/C=C2\C(=O)N(c3cccc(C(=O)O)c3)N=C2C(F)(F)F)ccc1OCC(=O)Nc1ccccc1OC	·	·	·	50µM*	·	·
COc1cccc(/C=C/C(=C2\C(=O)N(c3ccccc3)N=C2C)c2ccc(Br)cc2)c1OC	40µM*	·	?	·	8	·
O=C(c1ccccc1F)N1CCN(c2ccc([N+](=O)[O-])cc2-n2cccc2)CC1	9%	-14%	?	22µM*	0	·
O=c1[nH]c(=S)[nH]cc1S(=O)(=O)c1cccc(Cl)c1	18%	·	-33%	-16%	-57*	·
O=[N+]([O-])c1ccc(O)c(/C=N/Nc2ccc(Cl)nn2)c1	41%	5.6µM*	7.9µM*	4µM*	4	?
Cc1cccn2cc(-c3cccc(NC(=O)C(C)C)c3)nc12	-4%	·	-20%	-12%	·	·
O=c1[nH]sc2ccccc12	-15%	?	32µM*	50µM*	-93*	-22%
COc1ccc(CNC(=O)c2ccc(-c3nc(CSc4ccccc4)c(C)o3)cc2)cc1	7%	·	?	-7%	·	·
Cn1cccc2[nH]c(=O)nc1-2	-15%	?	-10%	-2%	0	3%
CCOc1ccccc1NC(=S)Nn1cnnc1	?	·	50µM*	?	?	·
CCOc1cc(Br)cc(C2NC(=O)c3c(sc4c3CCN(C)C4)N2)c1O (stereo unspecified)	10%	·	-33%	-24%	·	·
O=Cc1cccn1-c1cccc([N+](=O)[O-])c1	?	3%	-23%	0%	?	-3%
COc1cccc(-n2c([S-])c(C(=O)Nc3ccc(S(=O)(=O)N4CCOCC4)cc3)[n+]3cc(C(N)=O)ccc23)c1	25%	14µM*	-5%	-17%	0	-1%
CNc1ccccc1	20%	·	-5%	-4%	14	-4%
